MOR-DOR inv ag = inverse agonist of human OPRM1-OPRD1 heterodimerization; cell-based MOR-DOR heterodimer luminescence, inverse agonism; inhibition, % at 9.3 µM; actives 0.21% (n = 340,000); AID 504357; in the data active = inhibition above about 22%, passing the limit was not always enough
Target sequence (P35372 whole entry, looked up): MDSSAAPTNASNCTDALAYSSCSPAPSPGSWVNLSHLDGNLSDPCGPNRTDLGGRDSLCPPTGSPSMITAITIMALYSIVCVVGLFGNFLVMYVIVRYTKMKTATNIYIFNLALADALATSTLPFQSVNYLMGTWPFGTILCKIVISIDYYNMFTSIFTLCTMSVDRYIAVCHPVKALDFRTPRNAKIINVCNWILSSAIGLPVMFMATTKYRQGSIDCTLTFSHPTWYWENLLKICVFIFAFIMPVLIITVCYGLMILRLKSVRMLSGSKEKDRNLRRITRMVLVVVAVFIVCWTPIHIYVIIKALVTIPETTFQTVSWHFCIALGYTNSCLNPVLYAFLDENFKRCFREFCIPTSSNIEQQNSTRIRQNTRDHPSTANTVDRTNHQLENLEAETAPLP
Target sequence (P41143 whole entry, looked up): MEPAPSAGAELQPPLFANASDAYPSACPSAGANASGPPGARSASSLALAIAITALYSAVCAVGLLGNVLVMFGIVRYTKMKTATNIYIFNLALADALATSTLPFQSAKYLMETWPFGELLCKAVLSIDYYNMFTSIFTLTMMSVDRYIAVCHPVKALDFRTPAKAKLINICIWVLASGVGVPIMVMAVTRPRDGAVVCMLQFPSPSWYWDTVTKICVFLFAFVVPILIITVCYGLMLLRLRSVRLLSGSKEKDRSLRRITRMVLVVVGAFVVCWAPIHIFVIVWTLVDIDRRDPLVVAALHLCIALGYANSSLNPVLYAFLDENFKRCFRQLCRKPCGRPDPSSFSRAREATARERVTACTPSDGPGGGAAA
HTR5A inv ctr = inverse agonist of human HTR5A in OPRM1-OPRD1 counter-screen. HTR5A cell line, luminescence, inverse agonism. P47898. inhibition, % at 9.3 µM. AID 504634. actives 0.083% (n = 340,000); in the data active = inhibition mostly above about 23%, no sharp cut-off; inactive = mostly below about 18%
Yeast superoxide = yeast age-related superoxide inhibition as caloric restriction mimetic. AID 2690. S. cerevisiae aged cells, superoxide DHE fluorescence; hits give low values. actives 0.18% (n = 330,000). superoxide response (% of plate mean), % at 10 µM;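 active = superoxide response under a set limit, about three screen SD below normal, cut at about 65% in these data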;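 note: yeast aged for seven days with compound at 30 °C before DHE staining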
HTR5A ag = counter-screen for OPRM1-OPRD1 agonists: human HTR5A agonism | P47898 | activation, % at 9.3 µM | HTR5A agonist assay, luminescence, cell-based | actives 0.61% (n = 340,000); in the data active = activation mostly above about 9.5%, no sharp cut-off; inactive = mostly below about 7.6%
OPRM1-OPRD1 ag = OPRM1-OPRD1 heterodimerization agonism. P35372+P41143. actives 0.3% (n = 340,000). activation, % at 9.3 µM. cells, luminescence
PvdQ acylase = P. aeruginosa PvdQ acylase inhibition; purified PvdQ acylase, fluorescence plate reader; inhibition, % at 10 µM; actives 0.063% (n = 340,000); AID 488965; in the data active = inhibition above about 30%, passing the limit was not always enough
OPRM1-D1 ag cf = confirmation of human OPRM1-OPRD1 heterodimerization agonists; shares compounds with OPRM1-OPRD1 ag; cells, MOR-DOR heterodimerization, luminescence complementation; activation, % at 9.3 µM; actives 45% (n = 830)
HTR5A ag counter = HTR5A agonism, opioid heterodimer counter-screen. shares compounds with OPRM1-OPRD1 ag. HTR5A agonist counterscreen, cell luminescence. activation, % at 9.3 µM. actives 8% (n = 830). AID 504905; in the data active = activation above about 17%
Numbers stand for hits; - = inactive; . = not tested or not shown. Shown are actives, neighbours in structure and some others; about 1.3% of the full set was active somewhere. Cut-off read from the data, not from the text of the source, unless noted: active = activation above about 18%; inactive = the rest.

SMILES	MOR-DOR inv ag	HTR5A inv ctr	Yeast superoxide	HTR5A ag	OPRM1-OPRD1 ag	PvdQ acylase	OPRM1-D1 ag cf	HTR5A ag counter
COc1ccc(C(CNC(=O)c2cccc(NS(=O)(=O)c3ccc(Br)cc3)c2)N(C)C)cc1 (stereo unspecified)	-	-	-	-	74	-	-	-
Oc1ccc(/C=N/Nc2nc(-c3ccc(Cl)cc3)cc(C(F)(F)F)n2)cc1	-	-	-	-	24.5	-	-	-
COc1cc(OC)cc(C(=O)NNC(=O)c2ccc3ccccc3n2)c1	-	-	.	-	-	-	.	.
CC(OC(=O)/C=C/c1ccccc1Cl)C(=O)NC1CCCCC1C (stereo unspecified)	-	-	-	-	-	-	.	.
CNC(=O)COC(=O)c1cc(NC(=O)c2ccco2)c(OC)c(OC)c1	-	-	-	-	-	-	.	.
Cn1c(SCC(=O)NCC2COc3ccccc3O2)nnc1C(F)(F)F (stereo unspecified)	-	-	-	-	-	-	.	.
CN1C(=O)[C@H](Cc2ccc([N+](=O)[O-])cc2)NC1=S	-	-	-	-	-	-	.	.
COc1cc(/C=N/NC(N)=S)ccc1OCC(=O)Nc1ccc(C)c(C)c1	-	-	-	-	22.2	-	-	-
CCOC(=O)c1nnn(CC(=O)N2N=C(c3cc(C)ccc3C)CC2c2ccc(OC)cc2)c1C(=O)OCC (stereo unspecified)	-	-	-	-	19.7	-	-	61.5
COc1ccc(C(CNC(=O)c2ccc(S(=O)(=O)N(C)C)cc2)N(C)C)cc1 (stereo unspecified)	-	-	-	-	95	-	105	-
CCC[C@H]1COCCS(=O)(=O)N1Cc1ccc(Br)cc1	.	.	-	.	.	.	.	.
Cc1ccc(NC(=O)Cn2c(O)c(N=NC(N)=S)c3ccccc32)cc1	-	-	-	-	20.3	-	-	-
Cc1ccc(S(=O)(=O)Nc2cccc(C(=O)NCC(c3ccccc3)N(C)C)c2)cc1F (stereo unspecified)	-	-	-	-	51	-	-	-
O=c1ccc2cc(S(=O)(=O)N3CCN(c4ccccc4)CC3)ccc2[nH]1	-	-	-	-	-	-	.	.
O=C(CSc1ccccc1)N1CCc2ccccc21	-	-	-	-	-	-	.	.
Cc1ccc(-c2cc(C(=O)Nc3ccncc3)c3ccccc3n2)cc1	-	-	-	-	28.4	-	-	-
N#Cc1ccc(NC(=O)c2cc(S(=O)(=O)N3CCOCC3)ccc2N2CCCC2)cc1	-	-	-	-	-	-	.	.
O=[N+]([O-])c1ccc(/C=N/Nc2nc(NCc3ccccc3)nc(N3CCOCC3)n2)cc1	-	-	-	-	-	-	.	.
COc1ccc(CN2CCC(N(CCc3ccccc3)Cc3ccccc3)CC2)c(OC)c1	-	-	-	-	107	-	-	-
CCOC(=O)C1(CCCc2ccccc2)CCN(Cc2cnc(C)s2)CC1	-	-	-	-	106	-	-	-
C/C(=N\NC(=O)c1cccc(S(=O)(=O)Nc2cccc(Cl)c2)c1)c1cccs1	-	-	-	-	20	-	-	-
Cc1ccc(S(=O)(=O)Nc2cccc(C(=O)NCC(c3ccco3)N(C)C)c2)cc1F (stereo unspecified)	-	-	-	-	-	-	.	.
Cc1ccc(-n2nc(C)c3c(C)c(CCC(=O)O)c(C)nc32)cc1C	-	-	-	-	-	-	.	.
COC(=O)c1cccc(C23CC4(C2)[C@H](CN(Cc2cccnc2)[C@@H]4c2ccccc2)C3c2ccc(Cl)nc2)c1 (stereo partly specified)	-	-	-	-	23.0	-	28.7	-
O=C1/C(=C\c2ccncc2)CCc2ccccc21	-	-	-	-	-	-	.	.
O=C(OCc1ccccc1)/C(=C/c1cccc(Br)c1)NC(=O)c1ccco1	-	-	-	-	20.8	-	-	-
CCN(CC)C(=O)Cn1c(=O)n(Cc2ccc(F)cc2)c(=O)c2sccc21	-	-	-	-	-	-	.	.

Source: PubChem (several laboratories)
